Only some compounds are listed: those with a hit (about 0.9% of all), similar ones and a draw of the others.
RXFP1 ag: RXFP1 (human) receptor agonism | 370,000 compounds, 0.3% hits | Potency, µM (top dose mostly 57.5 µM), without a hit: at the highest dose activation, actives largely listed as activators | HEK293T-RXFP1 cAMP TR-FRET, 30 min; response scale: percent of porcine relaxin response, buffer zero | AID 2676 | Q9HBX9; active = well fitted activation curve with a large enough effect; inconclusive = small, poorly fitted or top-dose-only effect; note: potency is the fitted concentration of half-maximal effect; % is set by controls: 0 for no effect and ±100 for the full control effect; nearly all actives have a fitted effect of over 60% in size
Target sequence (Q9HBX9 whole entry, looked up): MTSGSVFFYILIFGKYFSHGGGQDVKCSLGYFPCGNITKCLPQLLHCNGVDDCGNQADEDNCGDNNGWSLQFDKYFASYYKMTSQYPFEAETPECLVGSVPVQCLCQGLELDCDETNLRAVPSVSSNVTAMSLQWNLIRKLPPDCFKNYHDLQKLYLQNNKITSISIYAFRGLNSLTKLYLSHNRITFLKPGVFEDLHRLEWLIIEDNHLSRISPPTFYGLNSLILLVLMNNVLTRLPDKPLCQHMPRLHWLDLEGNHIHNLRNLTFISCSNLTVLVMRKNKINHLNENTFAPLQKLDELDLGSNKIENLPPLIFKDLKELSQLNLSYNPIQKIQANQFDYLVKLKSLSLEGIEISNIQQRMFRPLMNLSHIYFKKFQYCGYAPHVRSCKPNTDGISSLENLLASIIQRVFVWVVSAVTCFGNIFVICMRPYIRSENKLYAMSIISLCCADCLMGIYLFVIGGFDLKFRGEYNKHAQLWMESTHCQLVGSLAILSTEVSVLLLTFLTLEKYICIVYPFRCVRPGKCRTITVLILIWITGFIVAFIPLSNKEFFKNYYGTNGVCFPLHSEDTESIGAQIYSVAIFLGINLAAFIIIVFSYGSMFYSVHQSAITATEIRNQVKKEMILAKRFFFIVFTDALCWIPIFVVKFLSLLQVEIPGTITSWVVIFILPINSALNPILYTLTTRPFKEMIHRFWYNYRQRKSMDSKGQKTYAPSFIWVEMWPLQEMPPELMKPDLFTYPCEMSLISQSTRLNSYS
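HEK293T cells stably expressing RXFP1 were pretreated with the PDE4 inhibitor Ro 20174, exposed to compounds for 30 min at 37C, lysed, and cAMP was read by TR-FRET. Data normalized to buffer (basal) and 29 nM porcine relaxin (100%).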
RXFP1 antagonist: RXFP1 (human) relaxin receptor antagonism; Q9HBX9; HEK293-RXFP1, relaxin-stimulated cAMP HTRF, 30 min; hits give low values; activity change, negative = inhibition, % at 57.5 µM; 350,000 compounds, 0.59% hits; AID 1259400;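 active = activity change of -60% or lower, but not beyond a set lower limit; inconclusive = change between -60% and -40%, or beyond the set limit; inactive = change above -40%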; note: % is set by controls: 0 for no effect and ±100 for the full control effect
gsp antagonist: gsp mutant antagonism. Potency, µM (highest dose often 76.9 µM), for inactives: at the highest dose activity change, negative = inhibition, hits mostly inhibitors. AID 624288. gsp-mutant cells, cAMP HTRF, 30 min. 340,000 compounds, 0.4% hits; calls by dose curve; cell line not stated here;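 note: intracellular cAMP measured with PDE inhibitor Ro 20-1724 present during compound exposure; potency is the fitted concentration of half-maximal effect; % is set by controls: 0 for no effect and ±100 for the full control effect; nearly all actives have a fitted effect of over 65% in size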
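Cells in G418 medium, seeded 16-24 h, 37C; buffer exchange to DPBS + 1 mM CaCl2, 0.5 mM MgCl2, 0.05% BSA; cpds in DMSO + […] (300 uM stock), 30 min 37C; HTRF cAMP detection.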
gsp ag: agonists of gsp mutant (McCune-Albright syndrome). gsp mutant cells, cAMP HTRF, 30 min. Potency, µM (series often up to 76.9 µM), for the others: top-dose activation (cAMP increase), hits mostly activators. 340,000 compounds, 0.13% hits. AID 624287; active = well fitted activation curve with a large enough effect; inconclusive = small, poorly fitted or top-dose-only effect, or another doubt; inactive = no such curve, though single readings can be large or run the other way; cell line not stated here;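 note: phosphodiesterase inhibitor Ro 20-1724 added with compounds to block cAMP breakdown; potency is the fitted concentration of half-maximal effect; nearly all actives have a fitted effect of over 60% in size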
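Cells stably selected in G418 were plated at 2000/well, grown 16-24 hr, then given compounds in DMSO with the PDE inhibitor […] (300 uM solution added) for 30 min at 37C; cAMP was read by HTRF.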
Starred values were filed as active, the others as inactive; ? = inconclusive; . = no result shown; [ ] = dose if it differs, or a comment.

SMILES	RXFP1 ag	RXFP1 antagonist	gsp antagonist	gsp ag
COc1ccc(C)cc1NC(=O)c1ccc2c(SCC(=O)O)c3c(nc2c1)CCCC3	0.2%	1.9	-10.4%	-26.2%
O=C(COc1ccccc1[N+](=O)[O-])Nc1ccc(N2CCN(C(=O)c3cccs3)CC2)cc1	0.3%	-27.6	28.2µM*	0.7%[15.4 µM]
CCS(=O)(=O)c1oc(-c2ccc(F)cc2)nc1S(=O)(=O)c1ccccc1	-1.4%	-107.1*	.	.
O=C(NCCc1csc(-c2cccc(F)c2)n1)c1ccc(Br)o1	-1.8%	-78.2*	.	.
CCc1ccccc1Nc1ncnc2c1cnn2-c1ccc(Cl)cc1	2.0%	-17.9	.	.
COC(=O)[C@H](C)NC(=O)Nc1ccc(S(N)(=O)=O)cc1	-1.9%	-10.5	6.3%	4.5%
CCCCNc1c(-c2cccc(-c3cc(C(C)=O)cs3)c2)nc2ccc(C)cn12	0.2%	.	35.5µM*	.
CCn1c2ccccc2c2cc(/C=N/NC(=O)c3cc(O)cc(O)c3)ccc21	3.8%	-83.0*	?	-2.7%[15.4 µM]
CC(=O)C1CCC2C3CC=C4CC(SC(=N)N)CCC4(C)C3CCC12C (configuration not stated)	.	-104.7*	-8.1%	1.0%
CC(=O)c1cccc(OCc2cc(C(=O)N3CCC(N4CCCCC4)CC3)no2)c1	-0.1%	-81.0*	-2.9%	15.3%
CN(C)c1nc(-c2cn(CCC#N)c3ccccc23)cs1	0.5%	-81.9*	?	-11.1%[15.4 µM]
O=C(Nc1ccc(S(=O)(=O)N2CCOCC2)cc1)c1cccnc1	-0.2%	-8.3	4.0%	-2.4%[15.4 µM]
Brc1ccc(OCc2ccccc2)c(CNCc2ccncc2)c1	-0.7%	-89.0*	?	-27.6%
Cc1ccccc1N1CC(C(=O)Nc2nnc(SCCN3CCOCC3)s2)CC1=O (configuration not stated)	0.0%	3.9	31.6µM*	?
COc1ccc(CN(C)c2ccc(-c3nc(-c4ccccc4)no3)cc2[N+](=O)[O-])cc1	0.2%	.	.	.
CN(C)c1ccc(CNC(=O)c2ccc(Cn3c(SCc4ccccc4)nc4cccnc43)cc2)cc1	0.7%	-13.4	.	.
COc1ccccc1NC(=O)c1cc2ccc3cccnc3c2[nH]1	0.1%	-71.5*	.	.
O=c1c2[nH]c3ccc(Cl)cc3c2ncn1CCN1CCCCC1	1.2%	-13.9	3.2%	-4.1%
Cc1ccc(C)c(Cn2c(=O)n(-c3ccc(Cl)cc3)c(=O)c3c(C)c(C)sc32)c1	-3.3%	-12.2	.	.
O=C(Nc1cccc(S(=O)(=O)Nc2ccc(Cl)cc2)c1)c1ccc(Cl)nc1	1.2%	-18.0	44.7µM*	-42.5%
CCOC(=O)c1cccc(NC(=O)CCCn2nc(C)c3c(C)n(-c4ccccc4)nc3c2=O)c1	1.3%	1.9	.	.
COC(=O)c1cc2sc(C)cc2n1CC(=O)Nc1cccc(SC)c1	23.1%	6.7	.	.
COc1ccc(C2C=C(c3ccccc3)Nc3nc(NC(=O)c4ccc(C)cc4)nn32)cc1 (configuration not stated)	-0.5%	-3.9	.	.
COc1cc(NC(=O)COc2cccc3c2OC(C)(C)C3)cc(OC)c1OC	-0.4%	-20.4	35.5µM*	-0.2%
CC(C)N(Cc1ccccc1)C(=O)c1cc2ccc3cccnc3c2[nH]1	-0.3%	-101.5*	.	.
SMILES	RXFP1 ag	RXFP1 antagonist	gsp antagonist	gsp ag
O=C(COC(=O)c1ccccc1)Nc1ncc([N+](=O)[O-])s1	.	-3.4	-5.6%	-1.1%[15.4 µM]
CCc1nc(Nc2cccc(O)c2)c2oc3ccccc3c2n1	4.5%	-76.2*	-26.2%	22.4%
CCn1c2ccccc2c2cc(/C=N/NC(=O)c3ccc(O)cc3)ccc21	-0.3%	-23.1	28.2µM*	-21.3%[15.4 µM]
CC1=NN(c2ccccc2)C(=O)/C1=C/N(C)C	0.0%	15.3	-1.0%	2.3%
O=C(c1ccc(F)cc1)N1c2nc(-c3ccco3)nn2C2(CCCCC2)[C@@H]2CCCC[C@@H]21	2.9%	-70.9*	.	.
CCOc1ccccc1C(=O)N(Cc1ccc(N(C)C)cc1)CC1CCCO1 (configuration not stated)	1.5%	7.4	.	.
Cc1ccc(NC(=O)CCc2c(C)nc3cc(-c4ccccc4)nn3c2C)cc1F	0.9%	.	.	.
COc1cccc(NC(=O)c2nnn(Cc3cccc(C(F)(F)F)c3)c2N)c1	0.1%	-9.9	.	.
CCC1SC(=NC(=O)c2ccc(Cl)c(Cl)c2)NC1=O (configuration not stated)	-0.8%	-11.5	12.6µM*	1.7%
C[C@H]1C[C@H]2[C@@H]3CCC4=CC(=O)C=C[C@]4(C)[C@@]3(Cl)[C@@H](O)C[C@]2(C)[C@@]1(O)C(=O)CO	1.8%	-69.9*	-8.2%	.
CC(=O)c1ccc(NC(=O)C2CCC(CNS(=O)(=O)c3ccc4c(c3)CCCC(=O)N4)CC2)cc1 (configuration not stated)	-0.1%	.	.	.
O=C(CN1C(=O)C(=O)N(CCC2=CCCCC2)C1=O)c1c[nH]c2ccccc12	.	-66.4*	-19.4%	18.1%[15.4 µM]
CC1Cc2cc(S(=O)(=O)CCC(=O)Nc3ccc(F)cc3)ccc2N1C(=O)C1CC1 (configuration not stated)	-0.7%	5.9	.	.
COc1cc(/C=C2\SC(=S)N(Nc3ncc(C(F)(F)F)cc3Cl)C2=O)ccc1O	-0.5%	-74.3*	-12.0%	-0.2%[15.4 µM]
COc1cc(C(=O)n2nc(C)c(Sc3ccc(Cl)cc3)c2C)cc(OC)c1OC	-2.2%	-6.0	.	.
N#Cc1nc(COc2ccc(-c3ccccc3)cc2)oc1NCCCN1CCOCC1	1.0%	-61.6*	2.2%	0.0%
Cc1cccc(N2CC(C(=O)Nc3nnc(SCCN4CCOCC4)s3)CC2=O)c1 (configuration not stated)	-1.6%	-15.0	-10.9%	4.2%[15.4 µM]
Cc1cc(N)n2nc(C)c(-c3ccc(Cl)cc3)c2n1	-0.6%	0.1	.	3.4%[15.4 µM]
COc1ccc(OC)c(NC(=O)c2ccccc2SC)c1	0.6%	4.8	6.4%	-5.9%
CCOC(=O)c1ccc(CN(Cc2ccc(Cl)cc2Cl)S(=O)(=O)c2cccc(Cl)c2)cc1	0.6%	-11.2	.	.
CN(C)CCCN(C(=O)c1ccc2c(c1)CCCC2)c1nc2c(F)cccc2s1	2.0%	-74.0*	5.0%	18.3%[15.4 µM]
Cc1cc(C)cc(Nc2cc(C(=O)NCc3ccccc3)c3ccccc3n2)c1	10.9%	.	.	.
Cc1cccc(Nc2nnc(SCC(O)=C(C#N)c3nc4ccccc4[nH]3)s2)c1	.	-81.1*	-12.9%	17.0%
COc1cc(NC(=O)c2ccccc2)c(OC)cc1Cl	0.2%	-12.7	-30.7%	12.1%
OCCN1CCN(c2nc(-c3ccccc3)c3cc(Br)ccc3n2)CC1	7.8%	-69.9*	6.0%	4.8%
SMILES	RXFP1 ag	RXFP1 antagonist	gsp antagonist	gsp ag
Cc1c(C(=O)N(C)Cc2ccccc2)sc2nc(-c3ccc(F)cc3)cn12	4.0%	-67.6*	.	.
Cc1c(C#N)c2ncn(CCCN(C)C)c(=O)c2n1-c1ccccc1	0.9%	-8.7	6.4%	-0.3%
COc1ccccc1-c1c(C)nn2c(N3CCCCCC3)cc(C)nc12	3.2%	.	35.5µM*	1.4%
CCN(CC)CCCNC(=O)c1ccc(-c2nc(CN3CCc4ccccc43)c(C)o2)cc1	-0.1%	.	.	.
O=c1c2ccccc2nc(-c2ccc(Cl)cc2)n1CCCOc1ccccc1F	16.2%	-4.6	.	.
CCCN1C(=O)C(Cc2nc3ccccc3c(=O)n2-c2ccc(OC)cc2)c2cc(C)ccc21 (configuration not stated)	-0.7%	-2.6	.	.
COc1ccc(CCNC(=O)c2ccc3c(c2)c(C)c(C)n3Cc2ccc(F)cc2)c(OC)c1OC	-0.3%	-5.4	.	.
COc1ccc(CC(=O)Nc2cccc(-c3nnc(-c4ccc(C)cc4)o3)c2)cc1OC	0.6%	-23.1	?	12.8%

Compound activity deposited in PubChem BioAssay by National Center for Advancing Translational Sciences (NCATS).
